Drawing on the supplement of paper PMC6279402, this text covers relative viability for 10 compounds.

The test relates to A549. Nature of the test: relative viability (normalised to negative control = 1, bortezomib = 0) (fraction); higher = less cytotoxic. Particulars: inflammatory serum-free RHB-A with cytokines + LPS, 5 d + 24 h CellTiter-Blue. How it is done: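 A549 KRAS-mutant NSCLC cells, pre-treated 5 µM GSK126 or vehicle (DMSO), were seeded at 250 cells/well in 384-well plates in serum-free RHB-A medium with inflammatory cytokines/LPS and treated with Selleck kinase inhibitor and NCI oncology compounds at 30 or 300 nM in triplicate, refreshed at 48 h. Viability was read by CellTiter-Blue after 5 d plus 24 h and normalised per plate with cellHTS2 (mean of bortezomib positive control = 0, mean of negative control = 1).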
(In general: Alamar Blue is a resazurin reagent that responds to reducing activity.)

[1] abbreviates: compound 30 nM, GSK126 pretreatment: 5 uM GSK126.
The mark [2] stands for this setting: compound 30 nM, GSK126 pretreatment: none (vehicle).
The mark [3] stands for this setting: compound 300 nM, GSK126 pretreatment: 5 uM GSK126.
[4] abbreviates: compound 300 nM, GSK126 pretreatment: none (vehicle).

Where a name gives a salt, the structure may show the parent alone. ± gives the standard deviation of the averaged measurements.

Take `Cn1c(CCCC(=O)O)nc2cc(N(CCCl)CCCl)ccc21` [bendamustine hydrochloride]: the relative viability is 0.713 ± 0.012 under setting [1], 0.729 ± 0.045 under setting [2], 0.784 ± 0.012 under setting [3] and 0.865 ± 0.056 under setting [4].
With `Cc1ccccc1-n1c(Cn2ncc3c(N)ncnc32)nc2cccc(C)c2c1=O`, the relative viability by setting is: under setting [1], 0.756 ± 0.055; under setting [2], 0.787 ± 0.046; under setting [3], 0.689 ± 0.12; under setting [4], 0.857 ± 0.13.
For the compound `C=C1C[C@@H]2[C@H](CC[C@]3(C)C(=O)CC[C@@H]23)[C@@]2(C)C=CC(=O)C=C12` [Exemestane], the relative viability under setting [1] came to 0.797 ± 0.073, the relative viability under setting [2] amounted to 0.82 ± 0.079, the relative viability under setting [3] was determined as 0.839 ± 0.17 and the relative viability under setting [4] turned out to be 0.971 ± 0.086.
In the case of `N.N.[Cl][Pt][Cl]` [Cisplatin], the relative viability is, setting by setting: under setting [1], 0.813 ± 0.035; under setting [2], 0.812 ± 0.029; under setting [3], 0.839 ± 0.099; under setting [4], 0.875 ± 0.018.
Turning to `NCCCNCCSP(=O)(O)O` [Amifostine], the relative viability reads like this: under setting [1], 0.96 ± 0.16; under setting [2], 0.908 ± 0.078; under setting [3], 0.964 ± 0.12; under setting [4], 0.96 ± 0.078.
The like results for `Cc1ccccc1-n1c(Cn2cnc3c(N)ncnc32)nc2cccc(C)c2c1=O` were, in that order, 0.828 ± 0.076, 0.784 ± 0.083, 0.79 ± 0.088 and 0.875 ± 0.056.
Take `N[C@@H](Cc1ccc(N(CCCl)CCCl)cc1)C(=O)O` [Melphalan]: the relative viability is, setting by setting: under setting [1], 0.835 ± 0.054; under setting [2], 0.819 ± 0.11; under setting [3], 0.874 ± 0.13; under setting [4], 0.876 ± 0.068.
As for `Oc1ncc(N(CCCl)CCCl)c(O)n1` [Uracil mustard], the relative viability is 0.792 ± 0.024 under setting [1], 0.801 ± 0.027 under setting [2], 0.81 ± 0.029 under setting [3] and 0.87 ± 0.03 under setting [4].
With `C1CN1c1nc(N2CC2)nc(N2CC2)n1` [Triethylenemelamine], the relative viability under setting [1] is 0.834 ± 0.081, the relative viability under setting [2] stood at 0.834 ± 0.059, the relative viability under setting [3] stood at 0.828 ± 0.012 and the relative viability under setting [4] came to 0.918 ± 0.042.
Consider `O=P1(N(CCCl)CCCl)NCCCO1` (stereo not given) [Cyclophosphamide monohydrate; Cyclophosphamide], for which the relative viability by setting is: under setting [1], 0.799 ± 0.035; under setting [2], 0.813 ± 0.086; under setting [3], 0.877 ± 0.031; under setting [4], 0.941 ± 0.1.
